Assay [1] is described as follows: inhibitors of TNFa-induced NFkB p65 translocation, primary screen, imaging, HUVEC, MLSMR starter and 10KST1 sets (AID 438;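 active = inhibition above 20% together with a positive visual image hit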;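 note: compound added about 3h40 before a 20 min TNFalpha stimulation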;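 for inhibition: signal is the nuclear over cytoplasmic p65 intensity ratio per well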). The note with it: HUVEC TNFa-induced p65 nuclear translocation; cell count: measured here: nuclei count (cytotoxicity indicator), at 2.08 µM; inhibition: at 2 µM, stronger effect = higher value, 0% TNFa-plus-vehicle, 100% no-TNFa wells.
The nature of assay [2]: reduction of polyQ htt aggregates in cells – imaging, exon1htt(103Q)mCFP cells, high-content imaging, primary screen (AID 483;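 active = visual image review flags a hit and inhibition of aggregation exceeds 20%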;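 note: compound exposure lasted 3 days before fixation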;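 for nuclei count: percent of the per-plate median nuclei count of sample wells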). As to conditions: exon1htt(103Q)mCFP cell line, aggregate imaging, at 2 µM; inhibition of aggregation: stronger effect = higher value; nuclei count: measured here: cell count, toxicity.
A short description of assay [3]: endothelial E-selectin expression blockers – imaging, HUVEC, immunofluorescence, MLSMR starter and 10KST1 sets, primary screen (AID 487;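 active = visually confirmed hit in the image check and inhibition above 20%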;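 for inhibition: signal is fraction of cell area covered by stained E-selectin grains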;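 for nuclei count: 100% = median nuclei count of all wells on the same plate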). The note with it: HUVEC TNFalpha-induced E-selectin immunofluorescence imaging, at 2 µM; inhibition: stronger effect = higher value; nuclei count: measured here: cell number, toxicity.
In assay [4] the target is Voltage-gated potassium channel subunit beta-2 (Rattus norvegicus) (UniProt P62483). In words: inhibitors of rat Kvbeta2 reductase activity – biochemical, NADPH fluorescence, primary screen (AID 622).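 Note: slope of raw intensity against log time taken from 70 to 1610 s.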 As to conditions: recombinant KvBeta, 4-cyanobenzaldehyde reduction, at 10 µM, stronger effect = higher value.
Chain of Voltage-gated potassium channel subunit beta-2 (Rattus norvegicus) (P62483 whole entry, looked up): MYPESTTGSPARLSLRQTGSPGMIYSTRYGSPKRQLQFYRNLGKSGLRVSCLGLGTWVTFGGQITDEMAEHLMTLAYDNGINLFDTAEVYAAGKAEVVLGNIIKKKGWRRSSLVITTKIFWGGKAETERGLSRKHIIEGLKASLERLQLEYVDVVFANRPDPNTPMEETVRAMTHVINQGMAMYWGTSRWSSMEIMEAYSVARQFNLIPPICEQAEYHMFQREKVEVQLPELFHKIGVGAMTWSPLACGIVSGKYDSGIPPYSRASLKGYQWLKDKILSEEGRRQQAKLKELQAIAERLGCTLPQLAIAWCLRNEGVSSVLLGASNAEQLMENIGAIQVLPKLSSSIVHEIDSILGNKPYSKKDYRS
Assay [5] has the same target. In words: enhancers of rat Kvbeta2 NADPH turnover – biochemical, NADPH fluorescence, primary screen (AID 623;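 active = NADPH fluorescence slope more negative than the mean of all samples by about 3 SD, 99.7% confidence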;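 note: fluorescence intensity change per second fitted from 20 to 320 s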). As to conditions: Recombinant KvBeta, NADPH fluorescence decrease slope, 10 min; at 10 µM; stronger effect = lower value.
In assay [6] the target is Alpha-2C adrenergic receptor (Homo sapiens) (UniProt P18825). The assay is described as follows: compounds altering alpha2C-coupled GIRK flux – cell-based, HEK293 alpha2C/GIRK1/2, thallium flux, primary screen (AID 624;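 active = fluorescence slope after compound addition differing from the mean of all screened samples at 99.7% confidence, in either direction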;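 note: slope of fluorescence ratio to pre-addition baseline per second over 15 to 24 s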). The note with it: thallium flux BTC fluorescence, at 10 µM, actives lie on both sides.
Chain of Alpha-2C adrenergic receptor (Homo sapiens) (P18825 whole entry, looked up): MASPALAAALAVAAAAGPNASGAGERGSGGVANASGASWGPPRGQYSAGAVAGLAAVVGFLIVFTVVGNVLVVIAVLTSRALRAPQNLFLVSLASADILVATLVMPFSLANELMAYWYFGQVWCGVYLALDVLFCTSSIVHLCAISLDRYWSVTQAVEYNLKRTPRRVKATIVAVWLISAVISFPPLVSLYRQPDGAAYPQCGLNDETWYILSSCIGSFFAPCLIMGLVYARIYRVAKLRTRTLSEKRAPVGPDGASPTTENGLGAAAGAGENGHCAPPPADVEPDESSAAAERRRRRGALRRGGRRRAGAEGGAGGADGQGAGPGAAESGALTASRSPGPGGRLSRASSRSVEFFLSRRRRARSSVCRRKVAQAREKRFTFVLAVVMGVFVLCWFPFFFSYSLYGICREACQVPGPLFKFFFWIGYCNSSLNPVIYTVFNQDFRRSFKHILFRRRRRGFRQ
A short description of assay [7]: blockers of RIG-like receptor reporter activation – cell-based, Sendai virus stimulus, luciferase, 10K MLSCN set, TLR/RLR signaling modifier project, primary screen (AID 602276;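 active = inhibition at or above 50% at 10 µM; inactive = inhibition below 50%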;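 note: firefly luciferase from ISG56 promoter only with Renilla not read in this screen; 0% = Sendai virus plus DMSO and 100% = medium plus DMSO without virus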). As to conditions: HEK293 RL24 IRF3 luciferase reporter, at 10 µM, stronger effect = higher value. On the technique in general: In a reporter assay the amount or activity of a reporter protein is the signal.

Assay [8] can be described thus: TLR3 IRF3 reporter activation blockers – cell-based, poly I:C stimulus, luciferase, 10K MLSCN set, primary screen (AID 602277;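 active = inhibition of the reporter signal at or above 50%; inactive = inhibition below 50%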). The note with it: HEK293-TLR3 RL24 IRF3 luciferase reporter, at 10 µM, stronger effect = higher value.

The source made the active and inactive calls.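 Rule for the calls, unless noted: active = fluorescence slope higher than the sample average by over 3 SD (cut at about -0.22 in these data, passing the limit was not always enough); inactive = the rest.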

The record followed here is PubChem BioAssay.

For `C=COC(=O)CSc1snc(SCC(=O)OC)c1C#N`, in assay [1], the cell count amounted to 300. Also, the inhibition (commonly the change of the read-out against control, counted positive when it falls) in assay [1] is -6.3% (inactive); in assay [3] it was -31.9% (inactive); in assay [7], 15.5% (inactive); in assay [8], 18.4% (inactive). Moreover, the inhibition of aggregation in assay [2] was 11.1% (inactive). In addition, the nuclei count worked out at 102% in assay [2] and 88.9% in assay [3]. In addition, the fluorescence slope in assay [4] was -0.581 (inactive). In addition, the NADPH fluorescence slope in assay [5] is -4.2e-06 (inactive). The slope in assay [6] is 0.00524 (inactive).

For `Cc1oc(-c2ccc(Cl)cc2)cc1-c1nn2c(-c3ccoc3C)nnc2s1`, in assay [1], the cell count was 644. For the same compound, the inhibition in assay [1] is -3.9% (inactive); in assay [3] it was -24.2% (inactive); in assay [7], 19.8% (inactive); in assay [8], 23% (inactive). In addition, the inhibition of aggregation in assay [2] was -0.4% (inactive). Also, the nuclei count in assay [2] was 94.6%; in assay [3], 105%. The fluorescence slope in assay [4] was -0.497 (inactive). In assay [5], the NADPH fluorescence slope was -3.8e-05 (inactive). In addition, in assay [6], the slope was 0.00371 (inactive).

`O=C(CSc1nnc(CNC(=O)c2cccs2)o1)Nc1cccc(C(F)(F)F)c1`: in assay [1], the cell count is 262. For the same compound, the inhibition in assay [1] is 3.8% (inactive); in assay [3] it was -14.2% (inactive); in assay [7], 6.93% (inactive); in assay [8], 19.8% (inactive). The inhibition of aggregation in assay [2] was -12.8% (inactive). In addition, the nuclei count came out at 78.7% in assay [2] and 111% in assay [3]. Moreover, the fluorescence slope in assay [4] is -0.379 (inactive). The NADPH fluorescence slope in assay [5] is -5.5e-05 (inactive). Further, in assay [6], the slope is 0.00592 (inactive).

On to `CC1CN=C(N(C(=O)Nc2ccccc2)c2ccc(S(=O)(=O)N3CCOCC3)cc2)S1` (centres undefined), for which the cell count in assay [1] came out at 476. Further, the inhibition was -4.8% (inactive) in assay [1], -38.9% (inactive) in assay [3], 3.57% (inactive) in assay [7] and 6.41% (inactive) in assay [8]. The inhibition of aggregation in assay [2] was 11.9% (inactive). Moreover, the nuclei count was 95.4% in assay [2] and 112% in assay [3]. The fluorescence slope in assay [4] was -0.356 (inactive). Besides, the NADPH fluorescence slope in assay [5] was -5.2e-05 (inactive). Moreover, in assay [6], the slope is 0.00838 (inactive).

As for `CC(C)(C)C(=O)Cn1c[n+](N)cn1`, in assay [1], the cell count is 545. The inhibition in assay [1] is -9.5% (inactive); in assay [3] it was 18.1% (inactive); in assay [7] it was 18.9% (inactive); in assay [8] it was 26.2% (inactive). The inhibition of aggregation in assay [2] is -3.6% (inactive). Further, the nuclei count in assay [2] was 118%; in assay [3], 105%. For the same compound, in assay [4], the fluorescence slope is -0.62 (inactive). Also, the NADPH fluorescence slope in assay [5] was -3.8e-05 (inactive). Besides, the slope in assay [6] is 0.00385 (inactive).

Turning to `O=c1oc2ccccc2c(O)c1C=NCc1ccccn1`, in assay [1], the cell count came to 452. Further, the inhibition in assay [1] is 7.6% (inactive); in assay [3] it was -63.5% (inactive); in assay [7], -8.1% (inactive); in assay [8], 22.7% (inactive). Moreover, the inhibition of aggregation in assay [2] is 2.3% (inactive). In addition, the nuclei count in assay [2] was 98.7%; in assay [3] it was 95.8%. Besides, in assay [4], the fluorescence slope was -0.509 (inactive). Moreover, the NADPH fluorescence slope in assay [5] was -4.5e-05 (inactive). Moreover, the slope in assay [6] was 0.00647 (inactive).

For `c1coc(Cn2nnnc2CN2CCN(C3CCCC3)CC2)c1`, the cell count in assay [1] turned out to be 530. Moreover, the inhibition in assay [1] is -15.6% (inactive); in assay [3] it was -1.8% (inactive); in assay [7], -7.52% (inactive); in assay [8] it was 12.8% (inactive). Further, the inhibition of aggregation in assay [2] is -2.8% (inactive). Also, the nuclei count in assay [2] came to 96.9%; in assay [3], 107%. The fluorescence slope in assay [4] was -0.408 (inactive). Also, the NADPH fluorescence slope in assay [5] is 2.2e-05 (inactive). Further, in assay [6], the slope is 0.00537 (inactive).

As to `COC(=O)c1ccccc1NC(=O)C1CC(=O)N(c2ccc(F)cc2)C1` (centres undefined), the cell count in assay [1] stood at 321. In addition, the inhibition in assay [1] is 6.5% (inactive); in assay [3], -16.8% (inactive); in assay [7] it was 14.7% (inactive); in assay [8], 5.83% (inactive). In addition, in assay [2], the inhibition of aggregation is -18.4% (inactive). For the same compound, the nuclei count is 115% in assay [2] and 134% in assay [3]. Also, in assay [4], the fluorescence slope was -0.604 (inactive). Also, the NADPH fluorescence slope in assay [5] was -3.1e-05 (inactive). For the same compound, in assay [6], the slope is 0.00375 (inactive).

As to `COc1cc(C(=O)OCC(=O)N(C)Cc2ccccc2)cc(OC)c1OC`, in assay [1], the cell count was determined as 405. For the same compound, the inhibition in assay [1] is 5.1% (inactive); in assay [3] it was -264% (inactive); in assay [7], 15.1% (inactive); in assay [8], 20.6% (inactive). In addition, the inhibition of aggregation in assay [2] was -1.2% (inactive). For the same compound, the nuclei count in assay [2] was found to be 110%; in assay [3], 119%. For the same compound, the fluorescence slope in assay [4] is -0.535 (inactive). In addition, the NADPH fluorescence slope in assay [5] is -0.00012 (inactive). For the same compound, the slope in assay [6] is 0.00533 (inactive).

In the case of `COc1ccc(CCn2c(C)cc(C(=O)CSc3nnnn3C)c2C)cc1`, in assay [1], the cell count came to 441. Moreover, the inhibition is -1.5% (inactive) in assay [1], -45.2% (inactive) in assay [3], 0.703% (inactive) in assay [7] and -19.8% (inactive) in assay [8]. The inhibition of aggregation in assay [2] is -14.4% (inactive). Besides, the nuclei count in assay [2] was determined as 131%; in assay [3] it was 110%. For the same compound, the fluorescence slope in assay [4] was -0.412 (inactive). In assay [5], the NADPH fluorescence slope was 4.6e-05 (inactive). For the same compound, the slope in assay [6] is 0.00361 (inactive).

As to `CCOc1cc(C(=O)Nc2c3c(nn2C(C)(C)C)CS(=O)C3)cc(OCC)c1OCC` (centres undefined), the cell count in assay [1] turned out to be 525. For the same compound, the inhibition in assay [1] is -16.3% (inactive); in assay [3], 16.3% (inactive); in assay [7], 6.91% (inactive); in assay [8] it was 3.04% (inactive). Also, the inhibition of aggregation in assay [2] is -15.3% (inactive). Besides, the nuclei count in assay [2] stood at 109%; in assay [3] it was 122%. In assay [4], the fluorescence slope was -0.545 (inactive). In addition, the NADPH fluorescence slope in assay [5] was 2.6e-05 (inactive). Moreover, the slope in assay [6] is 0.00616 (inactive).

As to `Cc1cccc(OCCCC(=O)O)c1`, in assay [1], the cell count was determined as 438. Further, the inhibition is 1.4% (inactive) in assay [1], -57.9% (inactive) in assay [3], -5.29% (inactive) in assay [7] and 8.09% (inactive) in assay [8]. Moreover, the inhibition of aggregation in assay [2] is -12.7% (inactive). The nuclei count in assay [2] worked out at 101%; in assay [3], 116%. The fluorescence slope in assay [4] is -0.584 (inactive). Moreover, in assay [5], the NADPH fluorescence slope is -3.6e-05 (inactive). Further, in assay [6], the slope is 0.00464 (inactive).

For `Cc1nc2sc(C(c3cccc(F)c3)N3CCOCC3)c(O)n2n1` (centres undefined), in assay [1], the cell count is 244. In addition, the inhibition in assay [1] was -9% (inactive); in assay [3] it was -18.1% (inactive); in assay [7], -7.54% (inactive); in assay [8], 99.3% (active). Also, the inhibition of aggregation in assay [2] was -29% (inactive). Moreover, the nuclei count in assay [2] was determined as 112%; in assay [3], 119%. Also, the fluorescence slope in assay [4] was -0.502 (inactive). Also, the NADPH fluorescence slope in assay [5] was -9.8e-05 (inactive). Also, in assay [6], the slope is 0.00576 (inactive).

For `O=C(Nc1ccccc1-c1ccccc1)NC1CCN(C(=O)N2CCOCC2)CC1`, in assay [1], the cell count was 497. Also, the inhibition was 0% (inactive) in assay [1], 6.6% (inactive) in assay [3], 13.4% (inactive) in assay [7] and 18.7% (inactive) in assay [8]. Besides, the inhibition of aggregation in assay [2] is -19.4% (inactive). The nuclei count turned out to be 113% in assay [2] and 96.7% in assay [3]. Moreover, in assay [4], the fluorescence slope was -0.5 (inactive). In addition, in assay [5], the NADPH fluorescence slope is -4.4e-05 (inactive). Besides, the slope in assay [6] was 0.00404 (inactive).
